The list is not random: actives were taken first. Their share in the collection is about 3.4%.
Gli-Sufu antag: blocks Gli-Sufu signaling in a luciferase reporter; AID 588413; Sufu-KO-LIGHT fibroblasts, Gli luciferase reporter luminescence; actives 0.74% (n = 340,000); inhibition, % at 5 µM;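 active means inhibition above about 55%, limit read from the data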;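 further: 0% = DMSO-treated cells and 100% = wells with medium but no cells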
GAA850 FXN act: increases GAA850 frataxin promoter reporter activity; activation, % at 6 µM; AID 540364; HEK293 lucGAA850 FXN promoter luciferase reporter, 24 h; percent of 10 µM SAHA response; actives 0.56% (n = 360,000);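 active means activation above the average of all compounds screened plus 3 SD, cutoff fixed separately per campaign, cut at about 7.5% in these data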;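 further: 0% = DMSO wells and 100% = 10 µM SAHA wells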
SMARCA2 activ: increases SMARCA2 function in MMTV reporter cells | actives 1% (n = 370,000) | MG213 cells, MMTV-luciferase reporter, dexamethasone, overnight | activation, % at 9.1 µM; in the data active means activation above about 7.8%;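 further: 0% = vehicle wells and 100% = reference activator wells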
H9c2 protect: myocardial damage modulation in H9c2 cells; H9c2 cardiomyocytes, H2O2 injury protection, ATPLite, 2 h; protection from H2O2 cell death, % at 20 µM; actives 0.63% (n = 360,000);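 active means compounds giving at least 50% protection of heart cells from peroxide-induced death in the single-dose screen, raw or plate-pattern-corrected value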;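 further: 0% = DMSO wells with peroxide and 100% = DMSO wells without peroxide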
GalR3 antag: antagonists of human GalR3; O60755; HEK293 GalR3-CNG cAMP membrane potential fluorescence; galR3 body fused to GalR1 C-terminus; inhibition, % at 3 µM; actives 0.44% (n = 360,000);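 active means inhibition above the screen-wide average plus 3 SD, cut at about 13% in these data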;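 further: forskolin and galanin both at EC90 stimulate the cells; cAMP rise reported by CNG channel membrane potential dye signal; 0% = forskolin plus galanin with DMSO and 100% = forskolin alone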
NR2F2 inh: NR2F2 (human) inhibition, primary screen; actives 0.7% (n = 370,000); P24468; HEK293T NGFI-A luciferase reporter, luminescence; inhibition, % at 8.6 µM;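 active means inhibition above a per-plate cutoff, mean inhibition of test wells between control levels plus 3 SD, cut at about 38% in these data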;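 further: cells cotransfected with COUP-TFII expression vector driving the NGFI-A reporter; 0% = median of COUP-TF2 test wells and 100% = reporter-only cells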
Target sequence (P24468 whole entry, looked up): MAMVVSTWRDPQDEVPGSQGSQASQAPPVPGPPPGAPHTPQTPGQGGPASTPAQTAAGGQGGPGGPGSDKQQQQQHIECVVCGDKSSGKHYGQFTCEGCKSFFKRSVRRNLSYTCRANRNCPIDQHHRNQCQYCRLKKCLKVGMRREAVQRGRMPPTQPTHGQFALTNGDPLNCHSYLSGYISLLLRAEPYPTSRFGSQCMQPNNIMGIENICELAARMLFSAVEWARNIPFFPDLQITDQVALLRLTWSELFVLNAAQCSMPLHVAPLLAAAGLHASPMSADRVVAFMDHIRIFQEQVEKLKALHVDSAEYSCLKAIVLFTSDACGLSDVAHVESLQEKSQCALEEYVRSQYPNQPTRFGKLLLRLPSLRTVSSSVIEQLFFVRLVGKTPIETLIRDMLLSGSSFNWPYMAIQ
VP16 Luc counter: inhibits VP16 reporter, flagging COUP-TFII antagonist hits; shares compounds with NR2F2 inh; HEK293 Gal4-VP16 luciferase reporter, luminescence; inhibition, % at 8.5 µM; actives 25% (n = 2,500); in the data active means inhibition above about 13%
NR2F2 inh conf: COUP-TFII (NR2F2) inhibition, confirmation assay. shares compounds with NR2F2 inh. HEK293 NGFI-A luciferase reporter, luminescence. inhibition, % at 8.5 µM. actives 45% (n = 2,500);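 active means mean inhibition over three repeats above a set limit taken from the earlier primary screen, cut at about 38% in these data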;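 further: 100% = cells given the luciferase reporter alone without the COUP-TF2 vector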
* hit, by the source's call; x = no result given.

SMILES	Gli-Sufu antag	GAA850 FXN act	SMARCA2 activ	H9c2 protect	GalR3 antag	NR2F2 inh	VP16 Luc counter	NR2F2 inh conf
O=C(OC12CCCN(C1)/C(=C/c1cccc(Cl)c1)C2)c1ccc(F)cc1 (centres undefined)	x	x	-3.8	x	x	-27.1	x	x
Cc1cc(N2CCN(C(=O)Oc3ccc(-c4ccccc4)cc3)CC2)c2ccccc2n1	x	x	-4.4	x	x	62.0*	-1.5	36.4
O=C(NCc1ccccn1)C1CC(c2ccc(F)cc2)=NO1 (centres undefined)	1.9	-0.6	-0.8	1.7	-0.2	-12.3	x	x
CCOC(=O)c1csc(NC(=O)CSc2nnnn2-c2ccc(OC)cc2)n1	1.1	0.2	-2.4	-7.6	4.6	11.8	x	x
Cc1ccc(C(=O)Nc2ccc3cn[nH]c3c2)cc1S(=O)(=O)N1CCOCC1	-24.2	3.7	6.0	32.2	-7.3	-13.0	x	x
O=C(Nc1nc2cc3c(cc2s1)OCCO3)C1=COCCO1	49.1	-16.0	-6.2	-13.2	1.5	81.2*	56.5*	76.7*
CC(C)CCCCCCCCCCCCC(=O)NCC(=O)NC1C(C)OC(Nc2ncnc3nc[nH]c23)C(O)C1O (centres undefined)	69.6*	-14.7	-5.7	-18.0	-7.5	77.5*	14.4*	81.7*
N#Cc1c(NC(=O)CSc2ncn[nH]2)sc2c1CCCC2	22.2	-13.5	-8.3	-32.9	-5.1	76.8*	78.5*	74.3*
CCN(CC)c1ccc(/C=C/c2cccc[n+]2C)c(OC)c1	89.0*	-7.5	-5.3	-12.6	17.9*	77.6*	18.6*	73.7*
COc1ccc(NC(=O)/C(Cl)=C(/Cl)S(=O)(=O)Cc2ccccc2)cn1	19.6	-13.9	-8.8	-28.3	-3.8	65.8*	38.7*	59.2*
Clc1ccccc1C1=Nn2c(nnc2-c2ccncc2)SC1	-7.8	-9.8	-3.3	10.2	-1.7	40.1*	6.4	27.9
CCOC(=O)CSc1nc2sccc2c(=O)[nH]1	-2.7	-1.5	-1.3	3.7	-3.2	6.4	x	x
O=C(c1cc(S(=O)(=O)N2CCN(c3ccccc3)CC2)ccc1Cl)N1CCCC(C(F)(F)F)C1 (centres undefined)	43.6	-2.6	-6.6	-27.8	-4.6	46.1*	1.9	31.8
NC1=C(Cl)C(=O)c2ccc(S(N)(=O)=O)cc2C1=O	88.9*	-15.0	-12.4	-10.0	-4.7	85.5*	92.2*	97.2*
Cc1ccc(-c2nc(C#N)c(NCC3CCCO3)o2)cc1 (centres undefined)	-1.0	4.8	1.5	-6.7	-0.6	-37.7	x	x
Cc1ccc(COc2ccc(/C=N/NC(=O)c3ccc(CN4CCOCC4)cc3)cc2)cc1	-4.8	-0.1	-3.6	-3.9	-4.2	14.7	x	x
Cc1cc(C)n(S(=O)(=O)c2cccc(Cl)c2Cl)n1	6.2	0.2	-0.8	3.4	-3.2	-11.7	x	x
Cc1ccc(NS(=O)(=O)c2cccc(C(=O)NC3CCN(Cc4ccccc4)CC3)c2)c(C)c1	18.8	-5.7	-3.8	-14.1	-9.1	56.4*	3.9	28.3
C=C1C(=O)O[C@H]2C[C@H]1[C@@H](OC(C)=O)C/C(C)=C/CC/C(C)=C\CC[C@]2(C)O	-5.4	-7.0	-13.1	-36.3	-1.4	40.3*	32.0*	38.3*
O=C(CSc1cccc[n+]1[O-])Nc1ccccc1C(F)(F)F	4.1	1.4	-1.9	-2.7	-4.8	-7.2	x	x
O=C(Nc1ccc(Oc2ccccc2)cc1)c1cnc2n(c1=O)CCS2	41.5	-0.1	-7.2	-11.0	8.8	43.3*	-58.4	38.0*
C=CCN(C(=O)CNC(=O)c1ccco1)C(C(=O)NC1CCCCC1)c1cccnc1 (centres undefined)	9.6	2.4	-0.5	-1.5	-9.3	-0.1	x	x
CC[n+]1ccc(/C=C/c2ccc(N(C)C)cc2)c2ccccc21	87.1*	-10.6	-7.4	-39.6	2.9	78.4*	33.7*	88.4*
C/C(=N\O)C(C)NC(=O)c1ccccc1 (centres undefined)	2.1	2.6	-2.6	-4.3	0.4	-0.2	x	x
Cc1nn(Cc2ccc(Cl)cc2)c(C)c1NC(=O)c1cc(C(C)C)on1	15.6	-1.3	-3.5	-16.7	-8.4	44.2*	4.1	22.3
Cc1cccc(NS(=O)(=O)c2cc(C(=O)NCCC3=CCCCC3)ccc2Cl)c1	-18.6	-1.0	-5.7	-7.5	-0.6	31.9	x	x

Screens: PubChem BioAssay, several laboratories
